Reference: PubChem BioAssay (NCATS)
“And” between values parts separate entries of the source, which are not always exact repeats. Equal entries are not always repeated. Unmarked numbers belong to inactive results. A call without a number means that no potency is given here. The source made the active and inactive calls. Unless noted, the call rests on the fitted dose curve; in most records, active means well fitted inhibition curve with a large enough effect; inconclusive means small, poorly fitted or top-dose-only effect; inactive means flat fitted curve, though single readings scatter.

Legend:
[1] = target: Estrogen receptor (Homo sapiens) (UniProt P03372); assay: qHTS assay for small molecule antagonists of estrogen receptor alpha signaling (AID 588513; active means well fitted curve in the direction sought with a large enough effect in the signal ratio, with a control signal flat, not every such curve was filed as active; inconclusive means small, poorly fitted or top-dose-only effect, or effect the other way, or a change in a side signal; inactive means no such curve, though single readings can be large or run the other way; the % refers to the signal ratio; further: potency means the concentration at half of the fitted maximal effect)
How it was run: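 Antagonist mode: inhibition of 0.5 nM 17-beta-estradiol-driven beta-lactamase reporter in HEK 293 ER-alpha-UAS-bla cells, 18 h at 37C, CCF4 readout after 2 h at RT. Normalised to estradiol and DMSO; titration fitted to Hill.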

[2] = target: Estrogen receptor (Homo sapiens) (UniProt P03372); assay: qHTS assay for small molecule agonists of estrogen receptor alpha signaling (AID 588514; calls by dose curve; further: nearly all actives have a fitted effect of over 70% in size; further: potency means the concentration at half of the fitted maximal effect)
How it was run: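 Cells were plated at 5000/well, incubated 4 hrs at 37 C, dosed with compound titration series, incubated 18 hrs at 37 C, loaded with CCF4 dye for 2 hrs at RT, then fluorescence was read.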

[3] = target: Androgen receptor (Homo sapiens) (UniProt P10275); assay: qHTS assay for small molecule agonists of androgen receptor signaling (AID 588515; active means well fitted curve in the direction sought with a large enough effect in the signal ratio, with a control signal flat; inconclusive means small, poorly fitted or top-dose-only effect, or effect the other way, or a change in a side signal; inactive means no such curve, though single readings can be large or run the other way; the % refers to the signal ratio); settings: AR-UAS-bla HEK293, beta-lactamase ratio, agonist 16 h; stronger effect = higher value
How it was run: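 EC50 and efficacy came from Hill fits of titrations (up to 92 uM) normalized to 30 nM R1881 as 100% and DMSO as 0%. Compound exposure was 16 h at 37 C on AR-UAS-bla HEK293 cells, with a 405/460/530 nm CCF4 fluorescence read.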

[4] = target: Bile acid receptor (Homo sapiens) (UniProt Q96RI1); assay: qHTS assay for small molecule antagonists of farnesoid X receptor signaling (AID 588526; calls by dose curve)
How it was run: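 Antagonist mode: titrated compounds tested against chenodeoxycholic acid stimulation (normalized to 50 uM CDCA and DMSO) in GeneBLAzer HEK293T cells for 16 h. Beta-lactamase read by CCF4 fluorescence; IC50 from Hill fits.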

[5] = target: Glucocorticoid receptor (Homo sapiens) (UniProt P04150); assay: qHTS assay for small molecule agonists of glucocorticoid receptor signaling (AID 588532; active means well fitted curve in the direction sought with a large enough effect in the signal ratio, with a control signal flat; inconclusive means small, poorly fitted or top-dose-only effect, or a change in a side signal; inactive means no such curve, though single readings can be large or run the other way; the % refers to the signal ratio); settings: HeLa MMTV-bla, beta-lactamase ratio, agonist, 18 h; stronger effect = higher value; percent of dexamethasone control, DMSO zero
How it was run: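 MMTV-bla HeLa beta-lactamase reporter cells in 1% charcoal/dextran FBS medium, compounds up to 92 uM for 18 h at 37 C, CCF4 readout; normalized to 0.1 uM dexamethasone (100%), EC50 and efficacy from Hill fits.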

[6] = target: Glucocorticoid receptor (Homo sapiens) (UniProt P04150); assay: qHTS assay for small molecule antagonists of glucocorticoid receptor signaling (AID 588533; active means well fitted inhibition curve with a large enough effect in the signal ratio, with a control signal flat, not every such curve was filed as active; inconclusive means small, poorly fitted or top-dose-only effect, or effect the other way, or a change in a side signal; the % refers to the signal ratio;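 further: cells stimulated with 2 nM dexamethasone as agonist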)
How it was run: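 Antagonist-mode qHTS: compound titrations added to GRE-bla HeLa cells, then dexamethasone 2 nM final; 18 h, 37 C. CCF4 FRET fluorescence normalized to dexamethasone and DMSO; IC50 from Hill fit.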

[7] = target: Ubiquitin carboxyl-terminal hydrolase 1 (Homo sapiens) (UniProt O94782); assay: Inhibitors of USP1/UAF1: Pilot qHTS (AID 504865); further: nearly all actives have a fitted effect of over 35% in size; further: potency means the concentration at half of the fitted maximal effect
How it was run: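 Deubiquitinase activity followed as kinetic rhodamine fluorescence release from 150 nM Ub-Rho. 1 nM USP1/UAF1 with compound, after 15 min room-temperature preincubation, in HEPES pH 7.8 buffer containing TCEP, EDTA, BSA and Tween-20.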

[8] = target: Androgen receptor (Homo sapiens) (UniProt P10275); assay: qHTS assay for small molecule antagonists of androgen receptor signaling (AID 588516; active means well fitted curve in the direction sought with a large enough effect in the signal ratio, with a control signal flat, not every such curve was filed as active; inconclusive means small, poorly fitted or top-dose-only effect, or effect the other way, or a change in a side signal; inactive means no such curve, though single readings can be large or run the other way; the % refers to the signal ratio; further: potency means the concentration at half of the fitted maximal effect)
How it was run: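 Antagonist mode: inhibition of R1881-stimulated (10 nM final) bla reporter in GeneBLAzer AR HEK 293 cells, 16 h at 37C, compounds titrated. IC50 and efficacy from Hill-equation fits of 405/460–530 nm FRET ratios.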

Ubiquitin carboxyl-terminal hydrolase 1 (Homo sapiens), sequence (O94782 whole entry, looked up): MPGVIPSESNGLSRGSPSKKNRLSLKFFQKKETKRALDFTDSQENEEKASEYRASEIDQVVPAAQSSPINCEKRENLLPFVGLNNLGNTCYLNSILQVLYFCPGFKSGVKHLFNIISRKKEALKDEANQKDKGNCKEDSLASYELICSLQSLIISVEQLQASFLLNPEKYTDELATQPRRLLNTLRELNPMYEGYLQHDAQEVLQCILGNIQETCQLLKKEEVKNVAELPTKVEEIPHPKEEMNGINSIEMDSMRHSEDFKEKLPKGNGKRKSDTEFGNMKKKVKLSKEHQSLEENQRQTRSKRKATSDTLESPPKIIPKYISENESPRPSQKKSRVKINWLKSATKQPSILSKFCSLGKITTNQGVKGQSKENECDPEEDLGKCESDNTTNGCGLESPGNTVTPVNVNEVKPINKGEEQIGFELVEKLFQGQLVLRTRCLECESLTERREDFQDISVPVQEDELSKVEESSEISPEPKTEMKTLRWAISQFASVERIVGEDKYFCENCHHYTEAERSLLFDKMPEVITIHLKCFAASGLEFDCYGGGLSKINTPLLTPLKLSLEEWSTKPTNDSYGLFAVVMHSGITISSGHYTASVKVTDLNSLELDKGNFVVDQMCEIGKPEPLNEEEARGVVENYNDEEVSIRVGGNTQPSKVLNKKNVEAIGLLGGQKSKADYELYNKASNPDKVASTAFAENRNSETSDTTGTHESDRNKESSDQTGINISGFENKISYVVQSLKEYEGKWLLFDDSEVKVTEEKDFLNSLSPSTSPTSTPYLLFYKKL
Estrogen receptor (Homo sapiens), sequence (P03372 whole entry, looked up): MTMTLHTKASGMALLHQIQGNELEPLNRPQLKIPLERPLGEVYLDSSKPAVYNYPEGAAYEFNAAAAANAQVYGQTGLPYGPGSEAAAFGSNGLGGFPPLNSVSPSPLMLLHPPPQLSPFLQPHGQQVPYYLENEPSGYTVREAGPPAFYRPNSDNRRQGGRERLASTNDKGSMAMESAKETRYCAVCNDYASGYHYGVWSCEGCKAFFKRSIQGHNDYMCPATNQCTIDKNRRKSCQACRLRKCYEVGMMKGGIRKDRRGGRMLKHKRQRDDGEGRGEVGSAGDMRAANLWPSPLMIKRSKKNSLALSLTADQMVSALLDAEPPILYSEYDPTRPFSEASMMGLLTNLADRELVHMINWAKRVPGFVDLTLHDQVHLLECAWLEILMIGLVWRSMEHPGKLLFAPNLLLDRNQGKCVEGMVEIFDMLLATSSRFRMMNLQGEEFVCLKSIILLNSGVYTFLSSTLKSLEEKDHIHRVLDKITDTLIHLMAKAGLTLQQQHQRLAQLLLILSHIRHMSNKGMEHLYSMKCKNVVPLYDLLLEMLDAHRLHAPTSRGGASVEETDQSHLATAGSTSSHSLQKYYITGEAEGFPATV
Androgen receptor (Homo sapiens), sequence (P10275 whole entry, looked up): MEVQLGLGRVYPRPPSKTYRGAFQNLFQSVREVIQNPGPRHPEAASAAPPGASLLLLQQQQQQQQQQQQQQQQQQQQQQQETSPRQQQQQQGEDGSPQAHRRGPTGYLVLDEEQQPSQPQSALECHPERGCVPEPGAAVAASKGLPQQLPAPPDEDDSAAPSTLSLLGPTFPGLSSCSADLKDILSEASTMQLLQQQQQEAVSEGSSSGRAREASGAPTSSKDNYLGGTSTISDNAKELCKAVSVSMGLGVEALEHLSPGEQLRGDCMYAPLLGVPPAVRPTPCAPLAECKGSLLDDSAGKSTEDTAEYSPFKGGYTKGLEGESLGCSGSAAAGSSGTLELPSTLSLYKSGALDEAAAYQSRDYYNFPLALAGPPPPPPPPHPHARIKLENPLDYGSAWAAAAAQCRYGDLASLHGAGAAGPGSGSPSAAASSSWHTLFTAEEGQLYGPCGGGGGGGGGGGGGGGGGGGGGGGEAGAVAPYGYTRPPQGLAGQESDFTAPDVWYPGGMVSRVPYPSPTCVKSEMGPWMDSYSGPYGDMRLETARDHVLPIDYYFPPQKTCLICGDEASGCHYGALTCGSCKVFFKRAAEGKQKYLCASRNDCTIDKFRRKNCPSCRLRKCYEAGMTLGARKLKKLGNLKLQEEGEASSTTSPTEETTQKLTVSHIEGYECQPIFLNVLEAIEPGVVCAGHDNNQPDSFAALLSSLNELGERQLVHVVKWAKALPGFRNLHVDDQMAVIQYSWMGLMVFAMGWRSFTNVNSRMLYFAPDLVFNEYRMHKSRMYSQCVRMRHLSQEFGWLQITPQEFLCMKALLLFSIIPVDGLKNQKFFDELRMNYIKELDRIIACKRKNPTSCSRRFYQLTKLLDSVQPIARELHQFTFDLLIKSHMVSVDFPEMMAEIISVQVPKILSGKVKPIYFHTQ
Bile acid receptor (Homo sapiens), sequence (Q96RI1 whole entry, looked up): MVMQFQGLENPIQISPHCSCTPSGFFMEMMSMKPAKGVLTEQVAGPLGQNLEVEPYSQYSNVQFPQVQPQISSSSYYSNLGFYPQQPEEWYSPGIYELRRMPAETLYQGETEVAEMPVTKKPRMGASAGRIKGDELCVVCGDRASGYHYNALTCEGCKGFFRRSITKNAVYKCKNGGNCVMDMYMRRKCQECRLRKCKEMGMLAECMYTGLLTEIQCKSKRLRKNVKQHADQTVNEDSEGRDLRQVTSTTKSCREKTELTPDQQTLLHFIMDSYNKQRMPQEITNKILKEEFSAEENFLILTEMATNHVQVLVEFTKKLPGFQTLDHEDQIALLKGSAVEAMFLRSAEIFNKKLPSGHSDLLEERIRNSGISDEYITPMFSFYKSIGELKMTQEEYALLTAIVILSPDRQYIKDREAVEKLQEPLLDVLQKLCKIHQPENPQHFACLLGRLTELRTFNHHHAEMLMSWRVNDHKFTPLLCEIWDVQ
Glucocorticoid receptor (Homo sapiens), sequence (P04150 whole entry, looked up): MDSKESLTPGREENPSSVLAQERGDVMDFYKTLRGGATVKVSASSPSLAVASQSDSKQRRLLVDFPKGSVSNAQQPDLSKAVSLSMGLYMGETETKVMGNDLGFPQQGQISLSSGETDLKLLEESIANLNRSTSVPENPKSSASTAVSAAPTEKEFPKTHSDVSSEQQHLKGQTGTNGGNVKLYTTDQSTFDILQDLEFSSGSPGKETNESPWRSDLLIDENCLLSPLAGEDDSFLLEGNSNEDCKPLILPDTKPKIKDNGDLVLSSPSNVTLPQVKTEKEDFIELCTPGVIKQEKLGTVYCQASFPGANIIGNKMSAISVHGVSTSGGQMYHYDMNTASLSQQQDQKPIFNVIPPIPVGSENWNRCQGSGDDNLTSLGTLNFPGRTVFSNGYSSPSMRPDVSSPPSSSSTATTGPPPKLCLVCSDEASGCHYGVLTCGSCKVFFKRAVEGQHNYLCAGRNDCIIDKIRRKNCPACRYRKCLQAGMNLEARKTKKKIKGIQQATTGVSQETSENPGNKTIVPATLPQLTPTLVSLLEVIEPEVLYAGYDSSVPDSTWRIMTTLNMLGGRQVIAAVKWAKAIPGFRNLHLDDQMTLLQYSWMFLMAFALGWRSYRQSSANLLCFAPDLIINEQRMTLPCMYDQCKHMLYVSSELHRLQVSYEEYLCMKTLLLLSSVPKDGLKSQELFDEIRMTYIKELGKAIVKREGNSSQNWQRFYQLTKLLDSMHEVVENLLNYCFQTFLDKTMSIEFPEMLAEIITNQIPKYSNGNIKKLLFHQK

## CCOc1ccccc1C(N)=O
[1]
  Potency: inactive
[2]
  Potency: inactive
[3]
  activation: -4.07%
[4]
  outcome: inactive
[5]
  activation: -1.86%
[6]
  outcome: inactive

## Oc1c(Cl)cc(Cl)c(Cl)c1Cc1c(O)c(Cl)cc(Cl)c1Cl
[7]
  Potency: 79.4 µM (active) and 31.6 µM (active)
[5]
  activation: -7.2% and -4.02%

## C=C[C@@]1(C)CC(=O)[C@]2(O)[C@@]3(C)[C@@H](O)CCC(C)(C)[C@@H]3[C@H](O)[C@H](OC(C)=O)[C@@]2(C)O1
[7]
  Potency: inactive
[5]
  activation: 3.9%
[6]
  outcome: inactive

## CCCCCCCCCCCCCC(=O)OC(C)C
[7]
  Potency: inactive
[1]
  Potency: inactive
[8]
  Potency: inactive
[5]
  activation: 5.08%
[6]
  outcome: inactive

## CCCCCCCC/C=C\CCCCCCCCN
[7]
  Potency: inactive
[1]
  Potency: inactive
[2]
  Potency: inactive

## COc1ccc(C(=O)c2ccccc2)c(O)c1
[1]
  Potency: inactive
[3]
  activation: 0.242% and -6.84%
[4]
  outcome: inactive
[5]
  activation: 4.95% and -5.72%
[6]
  outcome: inactive

## Nc1ccc(S(=O)(=O)Nc2cnc3ccccc3n2)cc1
[7]
  Potency: inactive

## NS(=O)(=O)c1ccc(Cl)c(S(N)(=O)=O)c1
[7]
  Potency: inactive

## Cc1c[nH]c2ccccc12
[7]
  Potency: inactive

## OC[C@H]1O[C@@H]2O[C@H]3[C@H](O)[C@@H](O)[C@@H](O[C@H]4[C@H](O)[C@@H](O)[C@@H](O[C@H]5[C@H](O)[C@@H](O)[C@@H](O[C@H]6[C@H](O)[C@@H](O)[C@@H](O[C@H]7[C@H](O)[C@@H](O)[C@@H](O[C@H]8[C@H](O)[C@@H](O)[C@@H](O[C@H]1[C@H](O)[C@H]2O)O[C@@H]8CO)O[C@@H]7CO)O[C@@H]6CO)O[C@@H]5CO)O[C@@H]4CO)O[C@@H]3CO
[7]
  Potency: inactive
[5]
  activation: -6.02%

## C#C[C@]1(O)CC[C@H]2[C@@H]3CCC4=Cc5oncc5C[C@]4(C)[C@H]3CC[C@@]21C
[7]
  Potency: inactive
[2]
  Potency: 3.16 µM (active)
[5]
  activation: -5.91%

## CCc1ccc(C(=O)C(C)CN2CCCCC2)cc1 (stereo unspecified)
[7]
  Potency: inactive

## Oc1ccc(Cl)cc1Cc1cc(Cl)ccc1O
[2]
  Potency: inactive
[5]
  activation: -2.26% and 2.38%

## Cc1cc(CC(=O)O)c(C)n1-c1ccc(Cl)cc1
[7]
  Potency: inactive

## NCCNc1cccc2ccccc12
[7]
  Potency: inactive
[3]
  activation: 6.42%
[8]
  Potency: 39.8 µM (active)
[5]
  activation: 3.88% and -4.01%
[6]
  outcome: inactive

## CN(C)C(=O)Nc1ccc(Cl)c(Cl)c1
[7]
  Potency: inactive
[1]
  Potency: inactive
[2]
  Potency: inactive
[3]
  activation: 0.958%
[8]
  Potency: inactive
[5]
  activation: -4.05%
[6]
  outcome: inactive

## CCCCCCCCOc1ccc(C(=O)c2ccccc2)c(O)c1
[7]
  Potency: inactive
[2]
  Potency: inactive

## CCCN(CCC)S(=O)(=O)c1ccc(C(=O)O)cc1
[7]
  Potency: inactive
[3]
  activation: -5.06% and 5.71%
[8]
  Potency: inactive
[4]
  outcome: inactive
[5]
  activation: 0.219% and 1.81%
[6]
  outcome: inactive

## CC(=O)Oc1ccc(C)cc1
[7]
  Potency: inactive

## CCCCCCCCCCCCCCCCO
[1]
  Potency: inactive
[2]
  Potency: inactive
[5]
  activation: -8.72%
[6]
  outcome: inactive

## Cc1cc2c(OCC(CNC(C)(C)C)OC(=O)c3ccccc3)cccc2[nH]1 (stereo unspecified)
[7]
  Potency: inactive

## NC(=O)c1ccccc1O
[7]
  Potency: inactive
[1]
  Potency: inactive
[2]
  Potency: inactive
[5]
  activation: 9.52%
[6]
  outcome: inactive

## COc1ccc(C(Cl)=C(c2ccc(OC)cc2)c2ccc(OC)cc2)cc1
[1]
  Potency: 1.58 µM [inconclusive] (active)
[2]
  Potency: inactive
[5]
  activation: 2.85%
[6]
  outcome: inactive

## CCCCCCCCCCCCCCCC(=O)O
[6]
  outcome: inactive

## COc1cc([C@H]2Oc3cc([C@H]4Oc5cc(O)cc(O)c5C(=O)[C@@H]4O)ccc3O[C@@H]2CO)ccc1O
[1]
  Potency: inactive
[4]
  outcome: inactive
[5]
  activation: -3.21%

## Nc1ccc(C(=O)NCC(=O)O)cc1
[7]
  Potency: inactive

## CN1CCN(c2cc3c(cc2F)c(=O)c(C(=O)O)cn3-c2ccc(F)cc2)CC1
[7]
  Potency: inactive

## CCCCOC(=O)CC(CC(=O)OCCCC)(OC(C)=O)C(=O)OCCCC
[4]
  outcome: inactive
[6]
  outcome: inactive

## CCCCCCCCCCCCCC[N+](C)(C)Cc1ccccc1
[7]
  Potency: 28.2 µM (active)

## C/C=C/c1ccc(O)c(OC)c1
[1]
  Potency: inactive
[2]
  Potency: inactive

## CCCCC(CC)COC(=O)c1ccc(N(C)C)cc1 (stereo unspecified)
[1]
  Potency: inactive
[2]
  Potency: inactive
[4]
  outcome: inactive
[5]
  activation: -4.68%
[6]
  outcome: inactive

## O=C(O)c1ccc(S(=O)(=O)N(Cl)Cl)cc1
[1]
  Potency: inactive
[2]
  Potency: inactive
[4]
  outcome: inactive
[6]
  outcome: inactive

## COc1cc(C)nc(-n2nc(C)cc2OC)n1
[7]
  Potency: inactive

## O=C(O)Cc1csc(-c2ccc(Cl)cc2)n1
[7]
  Potency: inactive

## CC(C)(C)CC(C)(C)c1ccc(O)c(-n2nc3ccccc3n2)c1
[7]
  Potency: inactive
[2]
  Potency: inactive
[5]
  activation: -3.64%
